This is a sample that favours compounds with a hit; in the whole collection about 11% have one here.
USP30 block = inhibitors of human USP30 deubiquitinase. Ubiquitin carboxyl-terminal hydrolase 30 (Homo sapiens), Q70CQ3. purified USP30, Ub-rhodamine cleavage fluorescence. inhibition, % at 25 µM. 47,000 compounds, 5.3% hits
OTUD3 inh = inhibitors of human OTUD3 deubiquitinase. 47,000 compounds, 0.7% hits. purified OTUD3, Ub-rhodamine fluorescence, 2 h. inhibition, % at 25 µM. AID 1645858, 2021. OTU domain-containing protein 3 (Homo sapiens), Q5T2D3
USP28 block = inhibitors of human USP28 deubiquitinase; Ubiquitin carboxyl-terminal hydrolase 28 (Homo sapiens), Q96RU2; purified USP28, Ub-rhodamine cleavage fluorescence, 30 min; inhibition, % at 25 µM; 47,000 compounds, 3% hits; AID 1645857, 2021
USP17 block = inhibitors of human USP17 deubiquitinase | Ubiquitin carboxyl-terminal hydrolase 17-like protein 5 (Homo sapiens), A8MUK1 | purified USP17, Ub-rhodamine cleavage fluorescence, 3 h | inhibition, % at 50 µM | 47,000 compounds, 6.5% hits | AID 1645855, 2021
Starred values were filed as active, the others as inactive; . = no result shown. Cut-off read from the data, not from the text of the source: active = inhibition above about 30%; inactive = the rest.

SMILES | USP30 block | OTUD3 inh | USP28 block | USP17 block
CCOC(=O)C1CCCN(C(=O)c2ccc3c(=O)n4c(nc3c2)CCCC4)C1 (centres undefined) | 13 | 9 | 7 | 10
COc1ccc2nc(NC(=O)CCCOc3ccc(C(C)=O)cc3)sc2c1 | -37 | -11 | 2 | -5
Cc1ccc(Cn2nnc3c(=O)n(Cc4nc(-c5ccc(C)cc5)no4)cnc32)cc1 | 15 | 2 | -3 | 34*
O=C(Nc1ccc2c(c1)OCCO2)c1ccc(N2CCCC2=O)cc1 | 67* | 15 | 45* | 35*
O=C(Nc1ccc(Cc2ccncc2)cc1)c1ccccc1Br | 2 | -6 | 11 | 4
Cn1c(C(=O)NCC2CCCO2)cc2cc(Cl)ccc21 (centres undefined) | 5 | -9 | -3 | 0
CC1=C2C(=O)[C@H]3CC[C@@H](C)[C@]2(CC1=O)C3(C)C | 16 | 6 | 8 | 1
O=C(C1CCC1)N1CCCC(c2ccnc(Nc3ccccn3)n2)C1 (centres undefined) | 3 | 3 | 14 | -6
COc1cc(-n2c(=O)c3ccccc3n(Cc3cccc(F)c3)c2=O)cc(OC)c1OC | 35* | 21 | 13 | 26
O=C(Cn1cnc2c(oc3ccccc32)c1=O)NCc1ccccc1Cl | 0 | 3 | 1 | 87*
N#Cc1ccc(C(=O)N2CCC(COc3ccc(C(=O)N4CCOCC4)cc3)CC2)cc1 | 3 | -4 | -3 | 0
CC(C)C(=O)N1CCc2nc(C(=O)N3CCOCC3)sc2CC1 | 3 | -11 | -9 | -6
O=C(Nc1ccccc1)c1ccnc(Nc2ccc(F)cc2)c1 | 7 | 2 | 9 | 30*
COc1ccc(NC(=O)Cn2c(=O)n(C3CCCC3)c(=O)c3cc(OC)c(OC)cc32)cc1OC | 17 | 24 | 14 | 39*
O=C(CCSc1ccc(Cl)cc1)c1cccs1 | 9 | 20 | 24 | 84*
COc1ccc(NC(=O)COc2ccccc2-c2nnc(-c3ccccc3)o2)cc1 | 33* | 4 | 8 | 35*
O=C(COc1ccc2ccccc2c1)Nc1cccc2ccccc12 | 46* | 8 | 19 | 65*
NC(=O)C(OC(=O)CSc1ccccc1)c1ccccc1 (centres undefined) | 32* | 13 | 11 | 11
COC1CN(C(=O)c2cccc(C#N)c2)CCC(=O)N(C)c2ccccc21 (centres undefined) | 10 | 5 | 7 | 4
CSCCC(NC(=O)c1nc(Cl)ccc1Cl)c1nc2ccccc2[nH]1 (centres undefined) | -3 | -7 | 0 | -6
Cc1ccccc1-c1nnc(-c2ccc(C(=O)NCc3ccccc3F)cc2)o1 | 66* | 0 | 28 | 36*
Cc1ncsc1CN1CCCCC1c1ccnc2c(C(N)=O)cnn12 (centres undefined) | -22 | 4 | -4 | -9
O=C(c1ccc(F)cc1Cl)N1CCN(c2nc(-c3ccccc3)no2)CC1 | -2 | -3 | -11 | -2
CC(C)Oc1ccc(C(=O)Nc2ccccc2F)cc1 | 0 | -3 | 8 | -13
Cc1cccc(-n2ccnc(SCC(=O)Nc3ccc(Cl)cc3F)c2=O)c1 | 49* | 11 | 38* | 76*
SMILES | USP30 block | OTUD3 inh | USP28 block | USP17 block
Cc1ccc(S(=O)(=O)n2ccn(C(=O)c3ccccc3C)c2=O)cc1 | . | 6 | . | 15
Cc1ccc2c(c1)C(c1ccc(F)cc1)N(C(=O)COc1ccc3ccccc3c1)CC(=O)N2 (centres undefined) | -21 | -6 | -11 | -10
CCOc1cccc2sc(N(Cc3cccnc3)C(=O)CCc3ccccc3)nc12 | 80* | 4 | 22 | 6
CCN(CC)c1ccc(NC(=O)C2=CCN(S(=O)(=O)c3ccc(F)cc3)CC2)c(C)c1 | 14 | -3 | 35* | -4
Cc1ccccc1N1C(=O)/C(=C\c2cccn2C)c2ccccc2C1=O | -66 | -5 | 4 | 61*
Cc1sc(NC(=O)/C=C/c2ccco2)nc1-c1ccccc1 | 1 | 3 | 54* | 11
CC(=O)Nc1ccc(S(=O)(=O)N2CCCC(C(=O)Nc3cccc4ccccc34)C2)cc1 (centres undefined) | 56* | -2 | 29 | 26
O=C(CCC1=NS(=O)(=O)c2ccccc2N1)NCCc1ccc(Cl)cc1 | 1 | -9 | -1 | -4
Cc1nc2ccc(C(=O)N3CCC(COc4ccccn4)CC3)cc2[nH]1 | -3 | -3 | -3 | -1
Cn1c(=O)c2c(nc(CN3CCN(c4ccccc4F)CC3)n2Cc2ccccc2Cl)n(C)c1=O | 31* | 14 | 15 | 9
CC(C)(C)c1ccc(C(=O)OCC(=O)Nc2ccc3c(c2)OCO3)cc1 | -2 | 7 | 18 | -7
COc1ccc(-c2cc3nc([C@@H](C)NC(=O)c4ccc5c(c4)OCO5)nn3cn2)cc1 | 85* | 21 | 64* | 19
O=C(Cn1nc2ccc(C(=O)NCc3ccccc3)cn2c1=O)NCc1ccc(F)cc1 | -90 | -13 | -21 | -10
Cc1ccc(N(C)S(=O)(=O)C2CCS(=O)(=O)C2)cc1 (centres undefined) | 31* | 13 | 18 | 14
Cc1ccc2c(C)c(C(=O)N(Cc3ccc(Cl)cc3)Cc3ccco3)oc2c1C | 0 | 18 | 11 | 35*
O=C(Nc1ccccc1F)C1CCCN(S(=O)(=O)N2CCOCC2)C1 (centres undefined) | -33 | -9 | -5 | -2
COCCn1cc(NC(=O)N2CCN(c3ccccc3F)CC2)c2ccccc21 | 0 | 4 | 11 | 13
O=C1CCN(C(=O)COc2ccc(Cl)cc2)c2ccccc2N1 | 15 | -4 | -4 | -9
COc1cccc(-c2ocnc2C(=O)Nc2ccc(C)cc2C)c1 | 34* | 11 | 14 | 39*
CN(C)CCCN(C(=O)c1ccco1)c1nc2ccc(F)cc2s1 | 4 | 3 | 8 | 3
CC(C)N1C(=O)CO[C@H]2CN(c3ncccn3)C[C@H]21 | 1 | -3 | -5 | -14
CN1C(=O)COc2cc(-c3noc(C(=O)NCc4ccc(F)cc4)n3)ccc21 | 76* | 29 | 11 | 54*
COc1cccc(C(=O)N2CCN(c3nc(-c4ccc(Cl)cc4)no3)CC2)c1 | 19 | 17 | 17 | 17
O=S(=O)(c1csc2ccccc12)N1CCOCC1 | 11 | 11 | 5 | 13
Fc1ccccc1-c1nnc(SCc2ccccc2)n1Cc1ccccc1 | 56* | 35* | 64* | 48*
CC(C)(C)C(=O)N1CCC(Cc2cc(-c3cccc(C(=O)O)c3)ncn2)C1 (centres undefined) | 14 | 7 | 10 | 8
COc1ccccc1NC(=O)c1nn(-c2cccc(F)c2)c(OC)cc1=O | 76* | 9 | 18 | 46*
